{
  "source": "paper PMC8384837",
  "about": "“Expanding the binding specificity for RNA recognition by a PUF domain”",
  "assay_in_all_cases": "yeast three-hybrid, YBZ-1, SC-Leu-His + 0.5 mM 3-AT, 4 days",
  "conditions_in_all_cases": "tags: N-Gal4 AD-HA kept; label: inside an RPR1-promoter hybrid RNA with tandem MS2 sites; ssRNA",
  "key": {"PUM1 PUF domain R6-QFR": {"molecular_target": "T1, PUM1 PUF domain R6-QFR (Homo sapiens, UniProt Q14671 828-1176, N1043Q;Y1044F;Q1047R)", "T1 sequence": "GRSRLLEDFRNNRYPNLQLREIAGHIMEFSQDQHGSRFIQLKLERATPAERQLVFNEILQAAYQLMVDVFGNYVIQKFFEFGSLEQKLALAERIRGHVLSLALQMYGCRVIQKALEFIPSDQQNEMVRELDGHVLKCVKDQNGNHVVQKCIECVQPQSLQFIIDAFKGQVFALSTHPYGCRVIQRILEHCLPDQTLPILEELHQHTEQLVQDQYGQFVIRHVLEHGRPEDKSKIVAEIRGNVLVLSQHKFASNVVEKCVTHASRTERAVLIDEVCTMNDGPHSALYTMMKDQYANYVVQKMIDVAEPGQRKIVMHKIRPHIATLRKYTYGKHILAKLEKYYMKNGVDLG", "procedure,_shortened": "(§1)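 The interaction score is the log change in variant frequency from input to selection. Scores were computed in log2 with a pseudocount of 1 for absent variants, using Illumina sequencing of PCR-amplified repeat regions. The input came from four days on SC-Leu and the selection from four days on SC-Leu-His + 0.5 mM 3-AT. The cells were strain YBZ-1 (LexA–MS2 coat fusion, HIS3 reporter) co-expressing Pumilio-1 PUF domain libraries and matching RNA elements from a centromeric plasmid.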"}, "PUM1 PUF domain R4-EPR": {"molecular_target": "PUM1 PUF domain R4-EPR (Homo sapiens, UniProt Q14671 828-1176, N971E;H972P;Q975R)", "sequence (Q14671 828-1176 N971E/H972P/Q975R)": "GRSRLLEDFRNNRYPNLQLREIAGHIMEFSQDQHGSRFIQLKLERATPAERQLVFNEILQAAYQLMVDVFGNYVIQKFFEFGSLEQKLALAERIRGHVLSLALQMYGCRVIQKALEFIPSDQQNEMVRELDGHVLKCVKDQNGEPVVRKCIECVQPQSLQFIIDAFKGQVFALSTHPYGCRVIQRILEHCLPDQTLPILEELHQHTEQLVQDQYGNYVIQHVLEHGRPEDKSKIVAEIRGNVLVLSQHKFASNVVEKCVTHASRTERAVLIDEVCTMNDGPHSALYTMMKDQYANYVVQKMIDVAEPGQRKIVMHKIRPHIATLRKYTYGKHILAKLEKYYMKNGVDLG", "procedure,_shortened": "as §1"}, "PUM1 PUF domain R3-LRA": {"molecular_target": "PUM1 PUF domain R3-LRA (Homo sapiens, UniProt Q14671 828-1176, C935L;Q939A)", "procedure,_shortened": "as §1"}, "PUM1 PUF domain R3-NPV": {"molecular_target": "PUM1 PUF domain R3-NPV (Homo sapiens, UniProt Q14671 828-1176, C935N;R936P;Q939V)", "procedure,_shortened": "as §1"}, "PUM1 PUF domain R3-LRR": {"molecular_target": "PUM1 PUF domain R3-LRR (Homo sapiens, UniProt Q14671 828-1176, C935L;Q939R)", "sequence (Q14671 828-1176 C935L/Q939R)": "as the sequence (Q14671 828-1176 N971E/H972P/Q975R) above, with C108L, Q112R, E144N, P145H, R148Q counted along it", "procedure,_shortened": "as §1"}, "PUM1 PUF domain R3-YSV": {"molecular_target": "PUM1 PUF domain R3-YSV (Homo sapiens, UniProt Q14671 828-1176, C935Y;R936S;Q939V)", "sequence (Q14671 828-1176 C935Y/R936S/Q939V)": "as the sequence (Q14671 828-1176 N971E/H972P/Q975R) above, with C108Y, R109S, Q112V, E144N, P145H, R148Q counted along it", "procedure,_shortened": "as §1"}, "PUM1 PUF domain R1-KIR": {"molecular_target": "PUM1 PUF domain R1-KIR (Homo sapiens, UniProt Q14671 828-1176, S863K;R864I;Q867R)", "procedure,_shortened": "as §1"}, "PUM1 PUF domain R1-KGL": {"molecular_target": "PUM1 PUF domain R1-KGL (Homo sapiens, UniProt Q14671 828-1176, S863K;R864G;Q867L)", "sequence (Q14671 828-1176 S863K/R864G/Q867L)": "as the sequence (Q14671 828-1176 N971E/H972P/Q975R) above, with S36K, R37G, Q40L, E144N, P145H, R148Q counted along it", "procedure,_shortened": "as §1"}, "PUM1 PUF domain R8-AFR": {"molecular_target": "PUM1 PUF domain R8-AFR (Homo sapiens, UniProt Q14671 828-1176, N1122A;Y1123F;Q1126R)", "procedure,_shortened": "as §1"}, "PUM1 PUF domain R8-SWR": {"molecular_target": "PUM1 PUF domain R8-SWR (Homo sapiens, UniProt Q14671 828-1176, N1122S;Y1123W;Q1126R)", "procedure,_shortened": "as §1"}, "PUM1 PUF domain R8-RYL": {"molecular_target": "PUM1 PUF domain R8-RYL (Homo sapiens, UniProt Q14671 828-1176, N1122R;Q1126L)", "procedure,_shortened": "as §1"}, "PUM1 PUF domain R5-RNR": {"molecular_target": "PUM1 PUF domain R5-RNR (Homo sapiens, UniProt Q14671 828-1176, C1007R;R1008N;Q1011R)", "procedure,_shortened": "as §1"}, "PUM1 PUF domain R5-RHI": {"molecular_target": "PUM1 PUF domain R5-RHI (Homo sapiens, UniProt Q14671 828-1176, C1007R;R1008H;Q1011I)", "procedure,_shortened": "as §1"}, "PUM1 PUF domain R5-DKR": {"molecular_target": "PUM1 PUF domain R5-DKR (Homo sapiens, UniProt Q14671 828-1176, C1007D;R1008K;Q1011R)", "sequence (Q14671 828-1176 C1007D/R1008K/Q1011R)": "as the sequence (Q14671 828-1176 N971E/H972P/Q975R) above, with E144N, P145H, R148Q, C180D, R181K, Q184R counted along it", "procedure,_shortened": "as §1"}, "PUM1 PUF domain R5-RAN": {"molecular_target": "PUM1 PUF domain R5-RAN (Homo sapiens, UniProt Q14671 828-1176, C1007R;R1008A;Q1011N)", "sequence (Q14671 828-1176 C1007R/R1008A/Q1011N)": "as the sequence (Q14671 828-1176 N971E/H972P/Q975R) above, with E144N, P145H, R148Q, C180R, R181A, Q184N counted along it", "procedure,_shortened": "as §1"}, "PUM1 PUF domain R5-KGV": {"molecular_target": "PUM1 PUF domain R5-KGV (Homo sapiens, UniProt Q14671 828-1176, C1007K;R1008G;Q1011V)", "sequence (Q14671 828-1176 C1007K/R1008G/Q1011V)": "as the sequence (Q14671 828-1176 N971E/H972P/Q975R) above, with E144N, P145H, R148Q, C180K, R181G, Q184V counted along it", "procedure,_shortened": "as §1"}},
  "data": [
    {"sequence": "GGCUAGAACUAGUGGAUCCCCCGGCGCCCGGCGGCUCGAGCCCGGGUAAGUGCAAAUAGUCUGCAUGCCGCCGGGCGCCAUGCCUGCAGGUCGACUCUAGAAAACAUG", "values": [
      {"measurement": "binding signal", "setting": "PUM1 PUF domain R6-QFR", "value": "4.65 log2 enrichment (interaction score)"}
    ]},
    {"sequence": "GGCUAGAACUAGUGGAUCCCCCGGCGCCCGGCGGCUCGAGCCCGGGUAAGUGUAUAUAGUCUGCAUGCCGCCGGGCGCCAUGCCUGCAGGUCGACUCUAGAAAACAUG", "values": [
      {"measurement": "binding signal", "setting": "PUM1 PUF domain R4-EPR", "value": "2.23 log2 enrichment (interaction score)"}
    ]},
    {"sequence": "GGCUAGAACUAGUGGAUCCCCCGGCGCCCGGCGGCUCGAGCCCGGGUAAGUGUAAUUAGUCUGCAUGCCGCCGGGCGCCAUGCCUGCAGGUCGACUCUAGAAAACAUG", "values": [
      {"measurement": "binding signal", "setting": "PUM1 PUF domain R3-LRA", "value": "1.5 log2 enrichment (interaction score)"},
      {"measurement": "binding signal", "setting": "PUM1 PUF domain R3-NPV", "value": "2.64 log2 enrichment (interaction score)"},
      {"measurement": "binding signal", "setting": "PUM1 PUF domain R3-LRR", "value": "0.21 log2 enrichment (interaction score)"}
    ]},
    {"sequence": "GGCUAGAACUAGUGGAUCCCCCGGCGCCCGGCGGCUCGAGCCCGGGUAAGUGUAAGUAGUCUGCAUGCCGCCGGGCGCCAUGCCUGCAGGUCGACUCUAGAAAACAUG", "values": [
      {"measurement": "binding signal", "setting": "PUM1 PUF domain R3-LRA", "value": "4.29 log2 enrichment (interaction score)"},
      {"measurement": "binding signal", "setting": "PUM1 PUF domain R3-LRR", "value": "3.15 log2 enrichment (interaction score)"},
      {"measurement": "binding signal", "setting": "PUM1 PUF domain R3-YSV", "value": "2.32 log2 enrichment (interaction score)"}
    ]},
    {"sequence": "GGCUAGAACUAGUGGAUCCCCCGGCGCCCGGCGGCUCGAGCCCGGGUAAGUGUAAAUCGUCUGCAUGCCGCCGGGCGCCAUGCCUGCAGGUCGACUCUAGAAAACAUG", "values": [
      {"measurement": "binding signal", "setting": "PUM1 PUF domain R1-KIR", "value": "4.83 log2 enrichment (interaction score)"},
      {"measurement": "binding signal", "setting": "PUM1 PUF domain R1-KGL", "value": "3.12 log2 enrichment (interaction score)"}
    ]},
    {"sequence": "GGCUAGAACUAGUGGAUCCCCCGGCGCCCGGCGGCUCGAGCCCGGGUAAGUGUACAUAGUCUGCAUGCCGCCGGGCGCCAUGCCUGCAGGUCGACUCUAGAAAACAUG", "values": [
      {"measurement": "binding signal", "setting": "PUM1 PUF domain R4-EPR", "value": "3.74 log2 enrichment (interaction score)"}
    ]},
    {"sequence": "GGCUAGAACUAGUGGAUCCCCCGGCGCCCGGCGGCUCGAGCCCGGGUAAGCGUAAAUAGUCUGCAUGCCGCCGGGCGCCAUGCCUGCAGGUCGACUCUAGAAAACAUG", "values": [
      {"measurement": "binding signal", "setting": "PUM1 PUF domain R8-AFR", "value": "3.34 log2 enrichment (interaction score)"},
      {"measurement": "binding signal", "setting": "PUM1 PUF domain R8-SWR", "value": "5.3 log2 enrichment (interaction score)"},
      {"measurement": "binding signal", "setting": "PUM1 PUF domain R8-RYL", "value": "5.95 log2 enrichment (interaction score)"}
    ]},
    {"sequence": "GGCUAGAACUAGUGGAUCCCCCGGCGCCCGGCGGCUCGAGCCCGGGUAAGUGUCAAUAGUCUGCAUGCCGCCGGGCGCCAUGCCUGCAGGUCGACUCUAGAAAACAUG", "values": [
      {"measurement": "binding signal", "setting": "PUM1 PUF domain R5-RNR", "value": "3.17 log2 enrichment (interaction score)"},
      {"measurement": "binding signal", "setting": "PUM1 PUF domain R5-RHI", "value": "4.97 log2 enrichment (interaction score)"},
      {"measurement": "binding signal", "setting": "PUM1 PUF domain R5-DKR", "value": "5.01 log2 enrichment (interaction score)"},
      {"measurement": "binding signal", "setting": "PUM1 PUF domain R5-RAN", "value": "2.21 log2 enrichment (interaction score)"},
      {"measurement": "binding signal", "setting": "PUM1 PUF domain R5-KGV", "value": "4.44 log2 enrichment (interaction score)"}
    ]}
  ]
}
